From PubChem BioAssay (EPA / NIEHS) come the findings set out here.

The target of assay [1] is Paired box protein Pax-6 (Homo sapiens) (UniProt P26367). As to the kind of experiment: ATG_Pax6_CIS: Attagene CIS-FACTORIAL HepG2 Assay for human Paired Box 6 (PAX6) (AID 2282956). The following applies: HepG2 CIS-FACTORIAL PAX6 reporter transcription, RNA readout; actives raise or lower the signal. In short, it runs like this:
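Multiplexed cis-reporter HepG2 system; 24 h treatment; reporter mRNA read by RT-PCR/CE fluorescence; bidirectional fit vs DMSO.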

Assay [2] can be described thus: ATG_PXRE_CIS: Attagene CIS-FACTORIAL HepG2 Assay for human Pregnane X Receptor Element (PXRE) (AID 2282957). Conditions: HepG2 Attagene CIS-FACTORIAL PXRE reporter, mRNA; actives raise or lower the signal. A digest of the protocol: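 HepG2 cells transiently transfected with cis-regulated multiple reporter transcription units; endogenous factor activity measured as reporter mRNA 24 h after dosing. RT-PCR, fluorescent primer extension, HpaI digestion, capillary electrophoresis; bidirectional fit versus DMSO baseline.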

Assay [3] in a line: ATG_PPRE_CIS: Attagene CIS-FACTORIAL HepG2 Assay for human Peroxisome Proliferator-activated Response Element (PPRE) (AID 2282958). The following applies: HepG2 PPRE cis-element reporter, Attagene transcription factor profiling; actives raise or lower the signal. A digest of the protocol:
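In this cell-based multiplex, a PPRE cis element drives a reporter sequence in transiently transfected HepG2 cells. Following 24 h treatment, labeled cDNA amplicons are sized and quantified by capillary electrophoresis, with DMSO defining baseline.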

Assay [4] is described as follows: ATG_RORE_CIS: Attagene CIS-FACTORIAL HepG2 Assay for human RAR-related Orphan Receptor Element (RORE) (AID 2282959). The following applies: HepG2 Attagene cis-factorial RORE reporter, mRNA; actives raise or lower the signal. A digest of the protocol:
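Endogenous factor activity at a cis response element is read as reporter transcript levels in HepG2 cells, 24 h post-dose. Transcripts are quantified by RT-PCR with capillary electrophoresis, and data fitted in both directions against DMSO.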

The nature of assay [5]: ATG_Sox_CIS: Attagene CIS-FACTORIAL HepG2 Assay for human SRY-box transcription factor (SOX) (AID 2282960). The following applies: HepG2 Attagene cis-factorial SOX reporter, mRNA; actives raise or lower the signal. In short, it runs like this: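 Measures mRNA induction of a SOX1-associated reporter in HepG2 after 24 h dosing. Fluorescently labelled RT-PCR fragments are separated by capillary electrophoresis, and gain or loss relative to DMSO control is fitted.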

Assay [6] concerns the target Transcription factor Sp1 (Homo sapiens) (UniProt P08047). In words: ATG_Sp1_CIS: Attagene CIS-FACTORIAL HepG2 Assay for human Specificity Protein 1 (Sp1) (AID 2282961). The following applies: HepG2 Sp1 cis-reporter transcription, actives raise or lower the signal. A digest of the protocol:
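Cells: HepG2, transiently transfected with cis-regulated multiplexed reporters. Exposure: 24 h. Detection: reporter transcripts amplified, fluorescently labeled, restriction-digested and sized by capillary electrophoresis. Analysis: bidirectional fit relative to DMSO.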

A short description of assay [7]: ATG_SREBP_CIS: Attagene CIS-FACTORIAL HepG2 Assay for human Sterol Regulatory Element Binding (SREBP) (AID 2282962). The following applies: HepG2 Attagene cis-factorial SREBP reporter, mRNA; actives raise or lower the signal. In short, it runs like this:
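mRNA induction of transfected cis-promoter reporters in HepG2 cells, 24 h post-dose. Detection: RT-PCR with 6-FAM-labelled products, HpaI digest, capillary electrophoresis. DMSO served as negative control and baseline.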

For assay [8], the target named is Signal transducer and activator of transcription 3 (Homo sapiens) (UniProt P40763). As to the kind of experiment: ATG_STAT3_CIS: Attagene CIS-FACTORIAL HepG2 Assay for human Signal Transducer and Activator of Transcription 3 (STAT3) (AID 2282963). Conditions: HepG2, Attagene cis-factorial STAT3 reporter transcription; actives raise or lower the signal. In short, it runs like this: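 Endogenous STAT3-responsive cis-element activity was read in transiently transfected HepG2 cells after 24 h treatment. Reporter transcripts were quantified via RT-PCR and capillary electrophoresis, with DMSO as negative control and bidirectional curve fitting.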
Sequence of Signal transducer and activator of transcription 3 (Homo sapiens) (P40763 whole entry, looked up): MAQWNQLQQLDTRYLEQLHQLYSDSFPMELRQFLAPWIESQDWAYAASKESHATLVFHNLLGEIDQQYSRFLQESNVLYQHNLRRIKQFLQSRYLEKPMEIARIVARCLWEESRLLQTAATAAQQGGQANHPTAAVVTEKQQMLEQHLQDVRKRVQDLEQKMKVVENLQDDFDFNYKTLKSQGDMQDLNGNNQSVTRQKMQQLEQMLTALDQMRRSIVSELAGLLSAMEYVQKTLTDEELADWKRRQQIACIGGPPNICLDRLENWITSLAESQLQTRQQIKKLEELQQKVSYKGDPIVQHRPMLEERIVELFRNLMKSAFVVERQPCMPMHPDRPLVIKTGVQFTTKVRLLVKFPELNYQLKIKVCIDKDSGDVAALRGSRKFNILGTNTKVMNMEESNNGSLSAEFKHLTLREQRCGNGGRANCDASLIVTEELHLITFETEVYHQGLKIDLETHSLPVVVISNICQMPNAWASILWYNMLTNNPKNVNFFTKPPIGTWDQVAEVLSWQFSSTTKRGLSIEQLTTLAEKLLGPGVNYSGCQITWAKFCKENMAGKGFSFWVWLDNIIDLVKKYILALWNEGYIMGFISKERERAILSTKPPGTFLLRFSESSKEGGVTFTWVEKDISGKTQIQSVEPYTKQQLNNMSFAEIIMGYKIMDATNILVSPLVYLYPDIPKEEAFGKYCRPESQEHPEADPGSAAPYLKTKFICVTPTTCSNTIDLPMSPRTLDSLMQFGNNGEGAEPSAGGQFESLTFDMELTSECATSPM

Assay [9] is described as follows: ATG_TA_CIS: Attagene CIS-FACTORIAL HepG2 Assay for human TA Basal Promoter (AID 2282964). The following applies: HepG2 Attagene CIS-factorial TA basal promoter reporter; actives raise or lower the signal. A digest of the protocol: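 Steps: transfect HepG2 with MRTUs; dose 24 h; isolate RNA, DNase-treat, reverse-transcribe; PCR and FAM-label reporter cDNA; digest with HpaI 2h at 37 C; run capillary electrophoresis. Activity fitted both directions against DMSO.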

Assay [10] is described as follows: ATG_TCF_b_cat_CIS: Attagene CIS-FACTORIAL HepG2 Assay for human T-Cell-Factor with beta-catenin (TCF/b-cat) (AID 2282965). The following applies: HepG2 TCF/beta-catenin cis-reporter transcription, actives raise or lower the signal. In short, it runs like this:
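Endogenous TCF/LEF activity read as reporter transcript level via RT-PCR and capillary electrophoresis fluorescence in transfected HepG2, 24 h exposure; gain or loss of signal fitted against DMSO controls.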

A short description of assay [11]: ATG_TAL_CIS: Attagene CIS-FACTORIAL HepG2 Assay for human TAL Basal Promoter (AID 2282966).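 Further: background control endpoint measuring basal TAL promoter reporter mRNA not a specific factor.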 The following applies: HepG2 Attagene cis-factorial TAL promoter reporter; actives raise or lower the signal. In short, it runs like this: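 HepG2 cells were transiently transfected with promoter-driven multiplexed reporter units and dosed for 24 h. Reporter mRNA was measured by RT-PCR with capillary electrophoresis fluorescence; bidirectional fits used DMSO as baseline, serving as a background control.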

A short description of assay [12]: ATG_TGFb_CIS: Attagene CIS-FACTORIAL HepG2 Assay for human Transforming Growth Factor (TGF) (AID 2282967). The following applies: HepG2 Attagene CIS TGFb reporter, mRNA transcription; actives raise or lower the signal. In short, it runs like this:
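Cells were dosed for 24 hours, after which total RNA was reverse-transcribed and reporter sequences amplified, labeled and sized by capillary electrophoresis. Activity was fitted in both directions against DMSO.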

The nature of assay [13]: ATG_M_19_TRANS: Attagene TRANS-FACTORIAL HepG2 Assay for M19 Transcription Factor (Internal Marker) (AID 2282974; active means hit-call score of the fitted dose curve at least 0.9, where 1 is the maximum). The following applies: HepG2 Attagene TRANS-FACTORIAL M19 internal marker reporter. In short, it runs like this:
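Reporter mRNA induction was measured in transfected HepG2 cells 24 h after dosing. Endpoint fitted upward relative to DMSO and serves as a background control within the multiplexed TRANS panel.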

Assay [14] addresses Estrogen receptor (Homo sapiens) (UniProt P03372). In words: ATG_ERa_TRANS: Attagene TRANS-FACTORIAL HepG2 Assay for human Estrogen Receptor alpha (ERa) (AID 2282970; active means hit-call score of the fitted dose curve at least 0.9, where 1 is the maximum). The following applies: HepG2 Attagene TRANS ERa GAL4 reporter, mRNA. A digest of the protocol:
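HepG2 cells transiently transfected with multiplexed GAL4-UAS reporter units; ERa activity read via exogenous chimeric NR-Gal4 protein. After 24 hour compound exposure, reporter mRNA measured by RT-PCR with 6-FAM labelling and capillary electrophoresis; gain-of-signal fitted relative to DMSO.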

Assay [15] in a line: ATG_GAL4_TRANS: Attagene TRANS-FACTORIAL HepG2 Assay for GAL4 (Internal Marker) (AID 2282976; active means hit-call score of the fitted dose curve at least 0.9, where 1 is the maximum). Conditions: HepG2 Attagene TRANS GAL4 internal marker reporter. A digest of the protocol:
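HepG2 cells transiently transfected with multiplexed GAL4-UAS reporter constructs were dosed for 24 h. Reporter mRNA was measured by RT-PCR, 6-FAM primer extension, HpaI digestion and capillary electrophoresis, and gain of signal was fitted relative to DMSO.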

The nature of assay [16]: ATG_VDRE_CIS: Attagene CIS-FACTORIAL HepG2 Assay for human Vitamin D Receptor Element (VDRE) (AID 2282968). Conditions: HepG2 VDRE cis-reporter transcription, actives raise or lower the signal. A digest of the protocol:
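Reporter mRNA induction, quantified by capillary electrophoresis of fluorescently labelled RT-PCR products, was read 24 h after dosing HepG2 cells carrying transiently transfected cis-regulated reporter units; gain or loss relative to DMSO.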

Assay [17] concerns the target Steroid hormone receptor ERR1 (Homo sapiens) (UniProt P11474). In words: ATG_ERRa_TRANS: Attagene TRANS-FACTORIAL HepG2 Assay for human Estrogen-Related Receptor alpha (ERRa) (AID 2282971; active means hit-call score of the fitted dose curve at least 0.9, where 1 is the maximum). Conditions: HepG2 Attagene TRANS reporter, ERRa transactivation. In short, it runs like this:
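HepG2 cells transiently transfected with multiplexed GAL4-UAS reporter units reading chimeric ERRa-Gal4 activity; 24 h compound exposure. Reporter mRNA measured by RT-PCR, 6-FAM labelling, HpaI digest and capillary electrophoresis; gain of signal fitted versus DMSO baseline.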

Assay [18] has as its target Estrogen-related receptor gamma (Homo sapiens) (UniProt P62508). In words: ATG_ERRg_TRANS: Attagene TRANS-FACTORIAL HepG2 Assay for human Estrogen-Related Receptor gamma (ERRg) (AID 2282977; active means hit-call score of the fitted dose curve at least 0.9, where 1 is the maximum;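 further: hits increase reporter signal over DMSO so potencies reflect activators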). Conditions: HepG2 Attagene TRANS reporter, ERRg transactivation. A digest of the protocol: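 Transfect HepG2 with multiple GAL4-UAS reporter transcription units; dose chemicals 24 h; isolate RNA, reverse-transcribe with oligo(dT), PCR-amplify, label with 6-FAM, digest with HpaI; size fragments by capillary electrophoresis. DMSO serves as negative control.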

In assay [19] the target is Nuclear receptor subfamily 1 group I member 3 (Homo sapiens) (UniProt Q14994). As to the kind of experiment: ATG_CAR_TRANS: Attagene TRANS-FACTORIAL HepG2 Assay for human Constitutive Androstane Receptor (CAR) (AID 2282969; active means hit-call score of the fitted dose curve at least 0.9, where 1 is the maximum;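 further: activators raise reporter mRNA above DMSO so AC50 marks induction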). Conditions: HepG2 Attagene TRANS-FACTORIAL CAR reporter. A digest of the protocol: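 Readout is reporter mRNA induction, quantified by fluorescent primer extension and capillary electrophoresis after RT-PCR. Cells were HepG2 transiently carrying chimeric NR-Gal4 constructs with GAL4-UAS reporters, treated for 24 h; activity scored upward from DMSO.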
Sequence of Nuclear receptor subfamily 1 group I member 3 (Homo sapiens) (Q14994 whole entry, looked up, the tested form may be a part): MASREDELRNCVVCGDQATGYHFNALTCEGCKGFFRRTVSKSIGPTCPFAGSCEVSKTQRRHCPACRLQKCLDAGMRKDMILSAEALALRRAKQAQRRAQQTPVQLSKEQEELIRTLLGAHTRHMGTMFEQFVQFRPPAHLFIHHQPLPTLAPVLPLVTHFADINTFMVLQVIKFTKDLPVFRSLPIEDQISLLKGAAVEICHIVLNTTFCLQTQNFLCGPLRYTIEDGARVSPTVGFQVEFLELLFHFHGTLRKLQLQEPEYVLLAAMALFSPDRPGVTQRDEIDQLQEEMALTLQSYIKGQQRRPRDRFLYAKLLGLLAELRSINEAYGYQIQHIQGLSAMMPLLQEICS

Assay [20] concerns the target X-box-binding protein 1 (Homo sapiens) (UniProt P17861). In words: ATG_Xbp1_CIS: Attagene CIS-FACTORIAL HepG2 Assay for human X-box Binding Protein 1 (XBP1) (AID 2282972). Conditions: HepG2 XBP1 cis-element reporter, Attagene multiplex; actives raise or lower the signal. In short, it runs like this:
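Fluorescence-labelled cDNA fragments from reporter transcripts, separated by capillary electrophoresis, give the signal. Source: HepG2 cells transfected with promoter-driven reporter units, harvested 24 h post-dose. DMSO served as reference for bidirectional curve fitting.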

Where “and” joins values, the source holds several entries; their conditions need not be identical. Equal values may be shown once. Results filed as inconclusive are left out. The source holds several records for some structures; these can differ, active in one and inactive in another. Calls of active or inactive are those of the source. How the source made its calls, unless noted: active means hit-call score of the fitted dose curve at least 0.9, where 1 is the maximum; inactive means score below 0.9.

The term AC50 denotes the concentration at which the activity in the assay is half-maximal.

Sequence of Transcription factor Sp1 (Homo sapiens) (P08047 whole entry, looked up): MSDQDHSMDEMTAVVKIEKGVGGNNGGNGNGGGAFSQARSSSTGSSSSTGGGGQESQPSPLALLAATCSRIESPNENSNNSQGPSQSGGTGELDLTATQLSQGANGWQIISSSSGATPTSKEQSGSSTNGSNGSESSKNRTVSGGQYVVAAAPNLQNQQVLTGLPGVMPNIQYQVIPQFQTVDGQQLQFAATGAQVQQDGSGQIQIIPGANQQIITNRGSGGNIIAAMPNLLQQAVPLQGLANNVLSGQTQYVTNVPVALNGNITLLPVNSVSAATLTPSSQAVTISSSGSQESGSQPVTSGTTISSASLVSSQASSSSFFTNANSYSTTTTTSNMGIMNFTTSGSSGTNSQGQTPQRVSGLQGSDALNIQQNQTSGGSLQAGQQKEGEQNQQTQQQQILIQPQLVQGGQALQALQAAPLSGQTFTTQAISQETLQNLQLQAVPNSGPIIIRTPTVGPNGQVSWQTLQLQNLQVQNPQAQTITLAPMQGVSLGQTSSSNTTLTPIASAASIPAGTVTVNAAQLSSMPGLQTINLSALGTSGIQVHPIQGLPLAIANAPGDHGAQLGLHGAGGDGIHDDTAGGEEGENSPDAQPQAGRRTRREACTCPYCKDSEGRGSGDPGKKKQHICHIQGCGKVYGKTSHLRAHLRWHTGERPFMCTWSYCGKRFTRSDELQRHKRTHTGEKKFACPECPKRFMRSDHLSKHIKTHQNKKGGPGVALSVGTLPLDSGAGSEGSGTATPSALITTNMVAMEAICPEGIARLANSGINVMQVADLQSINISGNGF
Sequence of X-box-binding protein 1 (Homo sapiens) (P17861 whole entry, looked up, the tested form may be a part): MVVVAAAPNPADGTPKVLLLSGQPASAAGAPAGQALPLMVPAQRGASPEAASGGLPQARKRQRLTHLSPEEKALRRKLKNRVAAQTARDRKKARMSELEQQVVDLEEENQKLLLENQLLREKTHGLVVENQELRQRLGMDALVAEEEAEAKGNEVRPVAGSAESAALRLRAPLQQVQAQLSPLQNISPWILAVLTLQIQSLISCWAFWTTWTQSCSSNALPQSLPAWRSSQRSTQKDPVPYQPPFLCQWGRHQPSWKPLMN
Sequence of Paired box protein Pax-6 (Homo sapiens) (P26367 whole entry, looked up): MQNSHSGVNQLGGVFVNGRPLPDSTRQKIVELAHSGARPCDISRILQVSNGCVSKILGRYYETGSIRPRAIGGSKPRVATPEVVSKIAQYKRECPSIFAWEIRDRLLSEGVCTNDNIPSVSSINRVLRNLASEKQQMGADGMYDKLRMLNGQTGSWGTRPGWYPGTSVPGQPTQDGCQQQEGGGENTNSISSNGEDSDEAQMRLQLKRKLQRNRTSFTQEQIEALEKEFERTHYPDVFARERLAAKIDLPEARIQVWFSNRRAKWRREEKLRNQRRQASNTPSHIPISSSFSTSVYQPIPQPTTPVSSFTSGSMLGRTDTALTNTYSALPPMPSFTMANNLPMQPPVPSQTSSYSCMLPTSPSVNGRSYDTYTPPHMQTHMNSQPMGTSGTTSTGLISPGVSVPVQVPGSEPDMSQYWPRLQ
Sequence of Estrogen-related receptor gamma (Homo sapiens) (P62508 whole entry, looked up, the tested form may be a part): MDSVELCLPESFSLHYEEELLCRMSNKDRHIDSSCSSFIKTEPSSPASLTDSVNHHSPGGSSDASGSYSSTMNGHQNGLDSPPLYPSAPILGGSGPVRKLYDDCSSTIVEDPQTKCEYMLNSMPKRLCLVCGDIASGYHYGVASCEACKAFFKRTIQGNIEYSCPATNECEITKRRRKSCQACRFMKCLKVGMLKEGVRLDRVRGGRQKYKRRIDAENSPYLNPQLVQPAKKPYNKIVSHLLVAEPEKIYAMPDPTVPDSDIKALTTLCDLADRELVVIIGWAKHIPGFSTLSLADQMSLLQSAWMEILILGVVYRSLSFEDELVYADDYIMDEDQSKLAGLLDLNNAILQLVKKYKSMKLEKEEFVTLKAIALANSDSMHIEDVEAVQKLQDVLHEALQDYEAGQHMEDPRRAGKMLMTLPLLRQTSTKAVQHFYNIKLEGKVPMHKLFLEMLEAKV
Sequence of Estrogen receptor (Homo sapiens) (P03372 whole entry, looked up, the tested form may be a part): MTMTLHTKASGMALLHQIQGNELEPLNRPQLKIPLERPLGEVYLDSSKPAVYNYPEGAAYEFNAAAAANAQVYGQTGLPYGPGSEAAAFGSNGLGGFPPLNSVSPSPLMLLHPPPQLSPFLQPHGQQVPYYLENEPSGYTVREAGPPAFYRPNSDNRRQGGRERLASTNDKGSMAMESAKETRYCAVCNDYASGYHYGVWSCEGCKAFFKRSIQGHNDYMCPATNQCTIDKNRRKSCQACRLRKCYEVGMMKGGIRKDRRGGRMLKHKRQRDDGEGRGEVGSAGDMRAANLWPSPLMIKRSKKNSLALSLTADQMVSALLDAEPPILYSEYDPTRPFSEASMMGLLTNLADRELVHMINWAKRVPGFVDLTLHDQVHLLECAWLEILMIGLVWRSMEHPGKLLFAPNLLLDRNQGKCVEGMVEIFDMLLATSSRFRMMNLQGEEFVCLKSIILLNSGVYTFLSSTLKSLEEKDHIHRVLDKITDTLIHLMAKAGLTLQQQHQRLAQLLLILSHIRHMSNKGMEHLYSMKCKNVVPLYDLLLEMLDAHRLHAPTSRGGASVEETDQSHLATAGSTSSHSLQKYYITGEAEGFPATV
Sequence of Steroid hormone receptor ERR1 (Homo sapiens) (P11474 whole entry, looked up, the tested form may be a part): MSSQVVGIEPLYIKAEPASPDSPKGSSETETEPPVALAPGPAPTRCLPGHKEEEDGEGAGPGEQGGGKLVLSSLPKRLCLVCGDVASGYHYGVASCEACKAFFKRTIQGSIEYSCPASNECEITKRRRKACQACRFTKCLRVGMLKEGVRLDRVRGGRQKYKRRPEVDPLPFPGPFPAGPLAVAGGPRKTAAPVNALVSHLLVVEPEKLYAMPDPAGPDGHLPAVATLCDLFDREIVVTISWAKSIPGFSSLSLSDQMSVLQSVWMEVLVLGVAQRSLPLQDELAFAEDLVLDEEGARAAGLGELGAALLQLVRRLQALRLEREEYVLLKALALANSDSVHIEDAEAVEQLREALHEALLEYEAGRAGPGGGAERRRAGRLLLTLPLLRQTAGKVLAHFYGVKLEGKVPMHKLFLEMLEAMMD

As for `O=C(Nc1ccc(Cl)cc1)Nc1ccc(Cl)c(Cl)c1`, the call in assay [1], in assay [3], in assay [5], in [6], in assay [7] and in assay [8] was inactive. Also, the molecule was classed as inactive in [9], in assay [10], in [11], in assay [12] and in assay [13]. Also, the AC50 is 2.12 µM (active) in assay [2] and 4.17 µM (active) in [4].
For `O=c1ccc2ccccc2o1`, the outcome in assay [1], in assay [2], in [4], in assay [5], in [6] and in assay [7] was inactive. For the same molecule, the outcome in [8], in [9], in assay [10], in assay [11], in assay [12] and in assay [14] was inactive. The result in [15] was inactive.
On to `Cc1cn([C@H]2C[C@H](N=[N+]=[N-])[C@@H](CO)O2)c(=O)[nH]c1=O`, for which the call in assay [1], in assay [2], in [3], in assay [4], in assay [5] and in assay [6] was inactive. Also, the outcome in [7], in assay [8], in [9], in [11], in assay [12] and in assay [16] was inactive. In addition, the outcome in assay [17] and in [18] was inactive.
Regarding `O=C(O)Cc1cc(I)c(Oc2ccc(O)c(I)c2)c(I)c1`, the molecule was called inactive in assay [1], in assay [5], in assay [6], in assay [7], in assay [8] and in assay [9]. For the same molecule, the result in assay [11], in [12], in assay [19], in assay [20], in assay [13] and in assay [15] was inactive. In assay [18], the call was inactive. For the same molecule, the AC50 in [2] was 26.3 µM (active) and 26.1 µM (active) and 7.66 µM (active); in [4], 34.9 µM (active) [middle of 4 runs]; in assay [7] it was 11.4 µM (active); in assay [16] it was 33.7 µM (active) [middle of 4 runs].
